SENP6 block = blocks the human protease SENP6. inhibition, % at 10 µM. Q9GZR1. 1.8% of 330,000 active. Recombinant SENP6 catalytic domain, aminoluciferin luminescence;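 active = inhibition above about 50% at the single tested dose, limit read from the data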;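 also: plate controls were DMSO wells with enzyme for no effect and DMSO wells lacking enzyme for full effect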
SENP7 inh = inhibitors of human SENP7 protease | recombinant SENP7, Z-RLRGG-aminoluciferin luminescence, 40 min | inhibition, % at 5 µM | 1.5% of 330,000 active | AID 434973;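 active = inhibition above about 50% at the single test dose, limit read from the data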;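 also: plate controls were DMSO with enzyme for no effect and no enzyme buffer wells for full effect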
Target sequence (Q9BQF6 706-1050 limits assumed): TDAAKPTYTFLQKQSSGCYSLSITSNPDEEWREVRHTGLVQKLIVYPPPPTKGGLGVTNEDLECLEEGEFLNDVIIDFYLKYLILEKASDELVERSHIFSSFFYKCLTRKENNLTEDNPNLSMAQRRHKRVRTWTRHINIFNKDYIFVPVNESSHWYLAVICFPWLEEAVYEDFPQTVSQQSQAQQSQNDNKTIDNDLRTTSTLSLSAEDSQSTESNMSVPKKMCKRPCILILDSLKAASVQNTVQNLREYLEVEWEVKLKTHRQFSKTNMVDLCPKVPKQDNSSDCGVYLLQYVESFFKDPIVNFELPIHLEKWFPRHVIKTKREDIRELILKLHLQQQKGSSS
LGR2 antag = Drosophila LGR2 receptor signaling inhibition; HEK293 LGR2, CRE-luciferase, bursicon-stimulated, 4 h; inhibition, % at 9.99 µM; 0.35% of 380,000 active; AID 720647;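 active = drop in luminescence signal, shown as inhibition above about 50% in the replicate tests, limit read from the data, passing the limit was not always enough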;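 also: agonist challenge used bursicon conditioned medium at about half maximal strength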
SENP8 block-1 = inhibitors of human SENP8 protease; inhibition, % at 20 µM; 0.64% of 360,000 active; recombinant SENP8, Nedd8 substrate fluorescence; in the data active = inhibition mostly above about 40%, no sharp cut-off; inactive = mostly below about 27%
Target sequence (Q96LD8 whole entry, looked up): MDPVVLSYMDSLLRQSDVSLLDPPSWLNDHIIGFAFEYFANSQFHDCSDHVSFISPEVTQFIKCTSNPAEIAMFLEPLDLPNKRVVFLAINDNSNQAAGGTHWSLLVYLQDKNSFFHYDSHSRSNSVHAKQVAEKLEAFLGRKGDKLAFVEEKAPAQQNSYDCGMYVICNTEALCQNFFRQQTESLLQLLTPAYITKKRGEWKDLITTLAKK
SENP8 block-2 = inhibitors of human SENP8 protease; Q96LD8; purified SENP8, Z-RLRGG-aminoluciferin cleavage, luminescence; inhibition, % at 10 µM; 1.2% of 330,000 active; in the data active = inhibition above about 50%
HSP90 inh = inhibitors of HSP90 luciferase refolding in rabbit reticulocyte lysate; luciferase refolding luminescence, 3 h; 0.91% of 290,000 active; AID 1789; inhibition, % at 5.6 µM;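 active = inhibition above the screen-wide mean plus 3 SD, computed separately per campaign, cut at about 16% in these data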;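 also: 0% = DMSO wells and 100% = 60 µM geldanamycin wells; inhibitors lower the luminescence because luciferase stays unfolded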
SENP8 conf = human SENP8 inhibition, confirmed. AID 488912. 40% of 6,200 active. Recombinant SENP8, Z-RLRGG-aminoluciferin luminescence, 60 min. shares compounds with SENP7 inh. inhibition, % at 12.5 µM;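 active = mean inhibition across replicates above about 50%, limit read from the data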
SENP6 conf = human SENP6 inhibition, confirmed; shares compounds with SENP7 inh; recombinant SENP6, Z-RLRGG-aminoluciferin luminescence; inhibition, % at 12.5 µM; 58% of 6,200 active; AID 488915
SENP7 conf = confirmation of human SENP7 protease inhibitors | shares compounds with SENP7 inh | recombinant SENP7, Z-RLRGG-aminoluciferin luminescence, 40 min | inhibition, % at 12.5 µM | 69% of 6,200 active
Casp3 select = caspase-3 inhibition (SENP selectivity assay); shares compounds with SENP7 inh; purified caspase-3, Z-DEVD-aminoluciferin luminescence, 60 min; inhibition, % at 12.5 µM; 60% of 6,200 active;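 active = mean inhibition above about 50%, limit read from the data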;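 also: plate controls were enzyme with DMSO for no effect and wells without caspase-3 for full effect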
SENP luc ctr = luminescence interference (SENP counter-screen) | shares compounds with SENP7 inh | Pre-incubated SENP8/Z-RLRGG-aminoluciferin, luciferase luminescence interference | inhibition, % at 12.5 µM | 39% of 6,200 active;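 active = mean inhibition above about 50% when retested at one dose, limit read from the data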;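 also: plate controls were DMSO wells with completed reaction for no effect and substrate without enzyme for full effect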
* = called active by the depositor; . = not tested or not shown. Sampled rows, rich in hits. Any-hit rate of the full collection: about 2.3%.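 The calls were made as follows, unless noted: active = mean inhibition above about 50% in the one-dose retest (limit read from the data); inactive = the rest.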

SMILES	SENP6 block	SENP7 inh	LGR2 antag	SENP8 block-1	SENP8 block-2	HSP90 inh	SENP8 conf	SENP6 conf	SENP7 conf	Casp3 select	SENP luc ctr
CCCC(=O)N1CCC2(CC1)CN(C(=O)C1CC1)[C@@H](CO)c1[nH]c3cc(OC)ccc3c12	.	.	-16	.	.	.	.	.	.	.	.
COCn1c(-c2cccc(Br)c2)nc2ccccc21	51*	40	.	10	22	4	23	20	65*	42	55*
C[C@H]1CN([C@@H](C)CO)C(=O)c2cccc(N(C)C)c2O[C@@H]1CN(C)Cc1ccc2c(c1)OCO2	.	.	-3	.	.	.	.	.	.	.	.
Clc1ccc2nc(-c3ccc(Br)s3)cn2c1	80*	5	.	-292	63*	11	14	69*	86*	49	15
CC1=NN(c2ccccc2C(=O)O)C(=O)C1N=Nc1ccccc1 (stereo not drawn)	-1	-1	33	28	-4	6	.	.	.	.	.
COc1ccc(S(=O)(=O)N2CCCCN3[C@@H](CO)[C@H](c4ccc(-c5cccnc5)cc4)[C@@H]3C2)cc1	.	.	34	.	.	.	.	.	.	.	.
O=C(/C=C/c1ccccc1)Nc1sc2c(c1C(=O)O)CCC2	-5	7	-20	0	69*	2	-5	74*	90*	73*	81*
COc1cc(OC)c2c(=O)cc(-c3ccccc3)oc2c1	59*	57*	-69	-229	46	0	64*	61*	82*	77*	68*
O=C(Nc1ccc(Br)cc1F)c1ccc2nsnc2c1	-4	27	-65	13	-14	-2	.	.	.	.	.
O=C(Nc1nccs1)[C@H]1[C@H](CO)[C@H]2Cn3c(ccc(-c4ccccc4)c3=O)[C@H]2N1CC1CCCC1	.	.	-10	.	.	.	.	.	.	.	.
O=C(CCC1CCCC1)c1c(O)c2ccccc2oc1=O	71*	4	-24	4	46	-4	68*	68*	85*	70*	39
c1ccc(-c2cc(-c3ccccc3)on2)cc1	-10	98*	-84	32	87*	5	5	85*	48	56*	45
CCC(=O)Nc1ccc2c(c1)OC[C@H](C)N(C(=O)c1cnccn1)C[C@H](C)[C@H](OC)CN(C)C2=O	.	.	2	.	.	.	.	.	.	.	.
O=C(Nc1ccc(O)cc1C(=O)O)c1cccc(Br)c1	95*	83*	.	18	88*	-5	94*	92*	98*	90*	92*
O=C(Nc1cc([N+](=O)[O-])ccc1O)c1cccc([N+](=O)[O-])c1	83*	67*	-22	29	69*	-2	85*	83*	97*	86*	70*
CC1=NC(=O)C(N=Nc2cccc(O)c2)N1c1ccccc1 (stereo not drawn)	2	-5	.	17	24	-1	.	.	.	.	.
O=C(O)c1ccc(/C=C/c2ccc3cccc(O)c3n2)cc1	95*	98*	-62	-110	95*	3	98*	99*	102*	97*	78*
O=C(O)C1CCN(C(=O)COc2ccc3c4c(c(=O)oc3c2)CCCC4)CC1	-12	-2	0	-121	-1	3	.	.	.	.	.
Cc1ccc(C(=O)/C=C/C(=O)O)cc1	-3	-1	-6	22	-1	0	.	.	.	.	.
C[C@H]1CCCCO[C@H](CN(C)S(=O)(=O)c2ccc(Cl)cc2)[C@@H](C)CN([C@@H](C)CO)C(=O)c2cc(NC(=O)CCCN(C)C)ccc2O1	.	.	23	.	.	.	.	.	.	.	.
Oc1c(/C=N/Nc2cccc3cccnc23)ccc2ccccc12	52*	15	-88	-98	37	0	20	13	12	10	5
O=C(O)c1ccc(-c2noc(-c3ccc(F)cc3)n2)cc1	98*	95*	.	14	94*	.	98*	98*	102*	98*	96*
Cc1nn2cc(-c3cccc(Cl)c3)cnc2c1Br	-17	81*	-31	13	26	2	9	11	38	33	1
CO[C@@H]1CN(C)C(=O)c2cc(NC(=O)C3CC3)ccc2OC[C@H](C)N(C(=O)c2ccccc2)C[C@@H]1C	.	.	-1	.	.	.	.	.	.	.	.
O=S1(=O)N=C(Nc2nc3c(s2)CCCC3)c2ccccc21	86*	76*	.	9	77*	3	83*	78*	94*	86*	52*
SMILES	SENP6 block	SENP7 inh	LGR2 antag	SENP8 block-1	SENP8 block-2	HSP90 inh	SENP8 conf	SENP6 conf	SENP7 conf	Casp3 select	SENP luc ctr
CSc1ccccc1C(=O)Nc1cc(C)cc(C)c1	19	3	.	28	-5	-2	.	.	.	.	.
CCOc1ccc(NC(=O)c2c(N)n(C)c(=O)[nH]c2=O)cc1	58*	48	-22	23	20	.	15	12	23	27	2
O=C(C[C@@H]1C=C[C@H](NC(=O)CC2CC2)[C@@H](CO)O1)NCc1ccc(Cl)cc1	.	.	-4	.	.	.	.	.	.	.	.
O=[N+]([O-])c1nn(-c2ccc3c(c2)OCCO3)n(O)c1=NCc1ccccc1Cl	27	64*	-46	17	9	2	10	32	65*	13	7
c1ccc2cc(OCc3nc4ccccc4[nH]3)ccc2c1	87*	77*	-66	5	80*	5	47	68*	95*	66*	40
O=C(COC(=O)c1cccs1)c1ccc2c(c1)OCCO2	95*	14	82*	14	80*	7	99*	99*	102*	97*	97*
COc1ccc(C2SCCN2S(=O)(=O)c2ccc(F)cc2)cc1OC (stereo not drawn)	5	-5	-5	11	7	2	.	.	.	.	.
CCCCc1ccc(S(=O)(=O)NC2CCS(=O)(=O)C2)cc1 (stereo not drawn)	0	5	7	8	6	0	.	.	.	.	.
CN(C(=O)COC(=O)c1ccc(C(C)(C)C)cc1)C1CCS(=O)(=O)C1 (stereo not drawn)	-3	-6	12	1	-1	.	.	.	.	.	.
C[C@H]1CN([C@@H](C)CO)C(=O)c2cccc(NS(C)(=O)=O)c2O[C@H]1CN(C)S(=O)(=O)c1ccccc1	.	.	-14	.	.	.	.	.	.	.	.
O=C(Nc1sc2c(c1C(=O)O)CCC2)c1ccccc1	88*	92*	.	-59	94*	0	46	99*	103*	97*	85*
O=C(N/N=C/c1ccc([N+](=O)[O-])o1)C(=O)Nc1ccc(C(=O)O)cc1	23	1	-13	33	4	1	.	.	.	.	.

Compound activity from PubChem.
